Data on 46 compounds can be found in PubChem BioAssay AID2685 (National Center for Advancing Translational Sciences (NCATS), 2010).

About 2,100 (0.66%) of roughly 320,000 compounds were called active. Not shown: some 53% with an inconclusive outcome. The call rests on the fitted dose curve; in most records, active means well fitted inhibition curve with a large enough effect in the signal ratio, with a control signal flat (not every such curve was filed as active); inconclusive means small, poorly fitted or top-dose-only effect, or effect the other way, or a change in a side signal; inactive means flat fitted curve, though single readings scatter; the % refers to the signal ratio. This excerpt belongs to a sample that is enriched for actives.
Potency means the concentration at half of the fitted maximal effect.

A short description of the assay: qHTS Assay for Lipid Storage Modulators in Drosophila S3 Cells.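 On cell number change: cells counted by Cell Tracker Red CMTPX staining in the red channel.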 On lipid storage change, negative = inhibition: on the % scale 0 is the no-effect control and ±100 the full control effect. As to conditions: BODIPY lipid droplet fluorescence, 18-24 h, cells fed with added oleic acid; cell number change: measured here: cell count max response; series mostly up to 46.1 µM; lipid storage change, negative = inhibition: at the top concentration. Put shortly: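 Laser-scanning cytometry quantifies lipid droplet accumulation (500–530 nm total intensity; droplet/cell object ratio) in oleic acid-fed (400 uM added) Drosophila S3 cells treated with a concentration series. 20 uM Triacsin C defined 100% inhibition.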
Consider `Cc1cccc(-n2c(-c3ccc([N+](=O)[O-])cc3)nc3ccccc3c2=O)c1`, for which the “lipid storage change, negative = inhibition” value was 10.9% (inactive) and the cell number change stood at -0.157%.

Take `CCN(CC)S(=O)(=O)c1cc(NC(=O)C(C)N2CC=C(c3ccccc3)CC2)ccc1C` (stereo not drawn): the outcome was inactive and the cell number change stood at -3.32%.

As for `CCOC(=O)c1cccc([P+](=O)O)c1`, the “lipid storage change, negative = inhibition” value is 3.53% (inactive) and the cell number change is 4.86%.

`C/C=C1/CC(C)C(C)(O)C(=O)OCC2CCN3CCC(OC1=O)C23` (stereo not drawn): the “lipid storage change, negative = inhibition” value is 1.68% (inactive) and the cell number change came to 3.31%.

Regarding `Cc1ccc(-c2cc(-c3ccc(C)cc3)[n+](-c3ccc(C(=O)O)cc3)c(-c3ccc(C)cc3)c2)cc1`, the “lipid storage change, negative = inhibition” value was 8.58% (inactive) and the cell number change is 12.1%.

Take `CCN(CC)CCN=Cc1c(O)n(C2CCCCCC2)c(=O)[nH]c1=O`: the Potency is 18.4 µM (active) and the cell number change was -10.3%.

In the case of `CSc1nc(N2CCN(C)CC2)c2ccccc2n1`, the “lipid storage change, negative = inhibition” value is 2.69% (inactive) and the cell number change stood at 12%.

In the case of `COc1ccc(CN2C(=O)NC(=O)/C(=C/c3ccc([N+](=O)[O-])s3)C2=O)cc1`, the “lipid storage change, negative = inhibition” value was -13.4% (inactive) and the cell number change amounted to 7.76%.

Turning to `O=C(c1ccc2c(c1)OCO2)C1CCCN(Cc2ccccn2)C1` (stereo not drawn), the “lipid storage change, negative = inhibition” value is 22.4% (inactive) and the cell number change came to 1.62%.

With `CN1C2CCC1CC(OC(=O)c1ccc(Cl)cc1)C2` (stereo not drawn), the “lipid storage change, negative = inhibition” value was 6.86% (inactive) and the cell number change turned out to be 1.41%.

With `O=C(Nc1cccc(Cl)c1)N1C[C@H]2C[C@@H](C1)c1cccc(=O)n1C2`, the “lipid storage change, negative = inhibition” value was 17.1% (inactive) and the cell number change amounted to -7.76%.

`CC(=NC1CCN(Cc2ccccc2)CC1)c1c(O)n(C)c(=O)n(C)c1=O`: the Potency is 29.1 µM (active) and the cell number change is 4.54%.

Take `Cc1ccc2[nH]c3c(c2c1)CN(C(=O)CN1C[C@H]2C[C@@H](C1)c1cccc(=O)n1C2)CC3`: the “lipid storage change, negative = inhibition” value is 17.7% (inactive) and the cell number change came out at 14.9%.

With `O=C(c1ccc2c(=O)n(Cc3ccc4c(c3)OCO4)c(=S)[nH]c2c1)N1CCC2(CC1)OCCO2`, the outcome was inactive and the cell number change was -17%.

Take `CCC1CCCCN1CC(=O)c1ccc(OC(F)F)cc1` (stereo not drawn): the “lipid storage change, negative = inhibition” value is 1.27% (inactive) and the cell number change was found to be 2.66%.

As to `[N-]=[N+]=NCc1cn2cccnc2n1`, the “lipid storage change, negative = inhibition” value is -11.6% (inactive) and the cell number change came to -11.7%.

Consider `C#CC[N+]1(C)[C@@H]2CC(OC(=O)C(CO)c3ccccc3)C[C@H]1C(O)C2` (stereo partly drawn), for which the “lipid storage change, negative = inhibition” value is 0.585% (inactive) and the cell number change was 7.57%.

On to `c1ccc(C2CC3CC(c4ccco4)N2O3)cc1` (stereo not drawn), for which the “lipid storage change, negative = inhibition” value is 6.42% (inactive) and the cell number change was determined as 2.08%.

Turning to `C(CCc1nn[nH]n1)CCc1nn[nH]n1`, the “lipid storage change, negative = inhibition” value is -0.854% (inactive) and the cell number change turned out to be 0.918%.

Turning to `CCN(CC)C(=O)c1ccc(NC(=O)c2ccc(-c3nn(C)c(=O)c4ccccc34)cc2)cc1`, the “lipid storage change, negative = inhibition” value was 2.66% (inactive) and the cell number change was 4.89%.

For the compound `CC1(C)CC(n2[nH]c(=O)c3c2NC(=O)CSC3c2ccc(F)cc2)CCO1` (stereo not drawn), the “lipid storage change, negative = inhibition” value was 5.29% (inactive) and the cell number change is 1.16%.

With `Cc1ccc(N=Cc2c(O)n(C)c(=O)n(C)c2=O)cc1`, the compound was classed as inactive and the cell number change is -14%.

With `CN(C)c1ccc(NC(=O)CN2C(=O)CN=C(c3ccccc3)c3ccccc32)cc1`, the Potency was 10.3 µM (active) and the cell number change is -43.3%.

`CC(=O)Nc1ccccc1OC(=O)N1CCOCC1`: the Potency is 18.4 µM (active).

Take `CCN1C[C@]2(C)CC[C@H](O)[C@]34C1[C@H](C[C@H]23)[C@@]1(O)C[C@H](OC)[C@H]2C[C@@H]4[C@@H]1C2O` (stereo partly drawn): the compound was called inactive and the cell number change came out at -19.2%.

In the case of `COc1ccc(-n2c(CN3CCOCC3)nc3ccccc3c2=O)c(OC)c1`, the “lipid storage change, negative = inhibition” value is -6.32% (inactive) and the cell number change turned out to be -3.52%.

On to `Cc1ccccc1-n1c(O)c(C(c2ccncc2)c2c(O)n(-c3ccccc3C)c(=O)[nH]c2=O)c(=O)[nH]c1=O`, for which the “lipid storage change, negative = inhibition” value was -7.77% (inactive) and the cell number change is 5.35%.

For the compound `COc1ccc(OC)c(NP(=O)(Oc2ccc(Cl)cc2)Oc2ccc(Cl)cc2)c1`, the “lipid storage change, negative = inhibition” value is 8.47% (inactive) and the cell number change came to 16.2%.

As for `CC(=O)N(C1=NCCCS1)c1ccc(F)cc1`, the Potency was 16.4 µM (active) and the cell number change was -2.11%.

`Cc1ccccc1-n1c(/C=C/c2ccccn2)nc2ccccc2c1=O`: the “lipid storage change, negative = inhibition” value was 21.2% (inactive) and the cell number change was 15.7%.

`NC(=O)C1CCN(/C=C2\C(=O)NC(=O)N(Cc3ccco3)C2=O)CC1`: the call was inactive and the cell number change is 6.38%.

For the compound `CN(C)C(=O)Nc1cccc(OC(=O)N(C)C)c1`, the Potency was 32.6 µM (active).

In the case of `Cc1ccc(-n2c(O)c(/C=N/NC(=O)c3ccncc3)c(=O)[nH]c2=O)cc1`, the “lipid storage change, negative = inhibition” value is -4.67% (inactive) and the cell number change is -2.6%.

Take `COc1ccc(N2CCN(Cc3nc4ccccc4[nH]3)CC2)cc1`: the “lipid storage change, negative = inhibition” value was -14.5% (inactive) and the cell number change came out at 15.8%.

As to `CCC(=NCCO)c1c(O)n(-c2ccccc2)c(=O)[nH]c1=O`, the Potency is 20.6 µM (active) and the cell number change is -16.7%.

As for `Cc1cc(N2CCN(C)CC2)nc2ccccc12`, the “lipid storage change, negative = inhibition” value is 3.1% (inactive) and the cell number change turned out to be 21.8%.

`O=C(Nc1ccc(F)cc1)N1CC2CC(C1)c1cccc(=O)n1C2` (stereo not drawn): the “lipid storage change, negative = inhibition” value is -5.85% (inactive) and the cell number change came out at -3.93%.

Take `O=c1[nH]c(=O)n(CCC2=CCCCC2)c(O)c1/C=N/N1CCOCC1`: the outcome was inactive and the cell number change was 8.55%.

Turning to `Cc1ccc(N2C(=O)/C(=C/c3ccc(CN(CCC#N)S(C)(=O)=O)o3)C(=O)NC2=S)cc1`, the “lipid storage change, negative = inhibition” value is -8.75% (inactive) and the cell number change is 9.59%.

For `O=C(Nc1ccc(Br)cc1)c1nn(C23CC4CC(CC(C4)C2)C3)cc1Br`, the compound was called inactive and the cell number change stood at 0.69%.

Consider `N#Cc1c(N2CCNCC2)nc(-c2ccco2)c2c1CCCC2`, for which the “lipid storage change, negative = inhibition” value was -5.93% (inactive) and the cell number change was 11.9%.

As to `Cc1ccc(-n2c(/C=C/c3ccccn3)nc3ccccc3c2=O)cc1`, the Potency is 6.51 µM (active) and the cell number change was determined as 27.8%.

Take `O=C1NC(=O)C(CCc2ccncc2)(Cc2ccc(OCc3ccccc3)cc2)C(=O)N1`: the “lipid storage change, negative = inhibition” value was -0.298% (inactive) and the cell number change stood at 9.1%.

As for `CNP1(NC)=NC(C(F)(F)F)=NC(C(F)(F)F)=N1`, the “lipid storage change, negative = inhibition” value is -21.3% (inactive).

With `COc1ccc(C(=O)OC2C[C@H]3CC[C@H](C2)N3C)cc1OC` (stereo partly drawn), the “lipid storage change, negative = inhibition” value is -1.64% (inactive).

With `O=C(Cn1c(=O)n(CC2CS2)c2ccccc21)N1CCCCCC1` (stereo not drawn), the “lipid storage change, negative = inhibition” value is 1.02% (inactive) and the cell number change stood at 9.44%.
